Consider 13 compounds from PubChem BioAssay AID2284388 (EPA ToxCast).

Records with an inconclusive call do not appear. Activity calls are given as the source filed them. How the source made its calls: active means hit-call score of the fitted dose curve at least 0.9, where 1 is the maximum; inconclusive means response in the unintended direction; inactive means score below 0.9.

Sequence of human Retinoid X Receptor beta (RXRb) Agonism, RXRB (gene 6257) (P28702 whole entry, looked up): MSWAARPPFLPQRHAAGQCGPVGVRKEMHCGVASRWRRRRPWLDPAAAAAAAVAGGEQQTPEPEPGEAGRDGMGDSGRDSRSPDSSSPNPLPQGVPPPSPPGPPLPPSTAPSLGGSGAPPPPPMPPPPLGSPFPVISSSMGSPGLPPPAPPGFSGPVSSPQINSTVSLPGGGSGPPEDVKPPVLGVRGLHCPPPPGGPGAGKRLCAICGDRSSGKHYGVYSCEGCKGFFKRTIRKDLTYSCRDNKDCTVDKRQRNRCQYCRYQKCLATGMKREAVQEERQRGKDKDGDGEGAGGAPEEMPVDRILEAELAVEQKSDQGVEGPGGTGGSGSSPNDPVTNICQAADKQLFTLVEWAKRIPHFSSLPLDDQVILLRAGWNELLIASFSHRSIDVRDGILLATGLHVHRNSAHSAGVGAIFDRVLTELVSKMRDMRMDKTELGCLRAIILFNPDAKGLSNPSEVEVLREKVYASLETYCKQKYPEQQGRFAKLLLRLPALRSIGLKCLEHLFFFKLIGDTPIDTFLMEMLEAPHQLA

The target of the test is human Retinoid X Receptor beta (RXRb) Agonism, RXRB (gene 6257) (UniProt P28702). The test is described as follows: ERF_TW_NR_COA_hRXRB: Eurofins (ERF) Nuclear Receptor (NR) Functional Coactivator Assay for human Retinoid X Receptor beta (RXRb) Agonism. On the procedure:
ERF_TW_NR_COA_hRXRB is a biochemical, single-readout assay that uses extracted gene-proteins in a cell-free assay. Measurements were taken 0.5 hours after chemical dosing in a 96-well plate. See RXRbeta Human Retinoid X NHR Functional Agonist Coactivator Assay, Panlabs.ERF_TW_NR_COA_hRXRB is an assay component calculated from the ERF_TW_NR_COA_hRXRB assay. It is designed to measure FRET using a type of binding reporter as detected by fluorescence intensity of fluorobexarotene with fluorimetry technology.Data from the assay component ERF_TW_NR_COA_hRXRB was analyzed at the assay endpoint, ERF_TW_NR_COA_hRXRB, in the positive analysis fitting direction relative to DMSO as the negative control and baseline of activity. Using a type of binding reporter, gain-of-signal activity can be used to understand changes in binding as they relate to gene RXRB. To generalize the intended target to other relatable targets, this assay endpoint is annotated to the nuclear receptor intended target family, where the subfamily is non-steroidal.
Test compound and/or vehicle is incubated with the 2 nM retinoid X receptor beta (RXRbeta)-LBD and coactivator peptide for 30 minutes at RT. Determination of the amount of complex formed is read spectrofluorimetrically (excitation: 337 nm, emission: 520/490 nm). Test compound-induced increase fluorescence by 50 percent or more (>/=50%) relative to the 10 uM fluorobexarotene response indicates possible RXRbeta receptor agonist activity.
Consider `Cc1ccc2cc3c(ccc4ccccc43)c3c2c1CC3`, for which the outcome was inactive. In the case of `O=C(O)C(F)(F)C(F)(F)C(F)(F)C(F)(F)C(F)(F)C(F)(F)C(F)(F)C(F)(F)Cl`, the outcome was inactive. For the compound `O=S(=O)(O)C(F)(F)C(F)(F)C(F)(F)C(F)(F)C(F)(F)C(F)(F)C(F)(F)C(F)(F)F`, the result was inactive.

For the compound `ClC1=C(Cl)[C@]2(Cl)[C@@H]3[C@@H]4C[C@@H]([C@H]5O[C@@H]45)[C@@H]3[C@@]1(Cl)C2(Cl)Cl`, the compound was classed as inactive.

On to `O=C(O)C(F)(F)OC(F)(F)C(F)(F)OC(F)(F)C(F)(F)OC(F)(F)C(F)(F)C(F)(F)C(F)(F)F`, for which the call was inactive. As to `CN(c1nccc(=O)[nH]1)C1CCN(c2nc3ccccc3n2Cc2ccc(F)cc2)CC1`, the compound was classed as inactive.

For `ClC1=C(Cl)[C@]2(Cl)[C@@H]3[C@H]4C[C@H]([C@@H]5O[C@H]45)[C@@H]3[C@@]1(Cl)C2(Cl)Cl`, the result was inactive. Turning to `C/C(=C\c1ccc(C(=O)O)cc1)c1ccc2c(c1)C(C)(C)CCC2(C)C`, the call was inactive. Take `O=C(O)C(F)(F)C(F)(F)C(F)(F)OC(F)(C(F)(F)F)C(F)(F)F`: the result was inactive. Turning to `CC(=O)c1cc(C(C)(C)C)cc2c1CCC2(C)C`, the AC50 was 14.5 µM (active). Turning to `CCCc1c(OCCCOc2ccc(OCC(=O)O)cc2)ccc(C(C)=O)c1O`, the result was inactive. Consider `OCCCC(F)(F)C(F)(F)C(F)(F)C(F)(F)C(F)(F)C(F)(F)C(F)(F)F`, for which the outcome was inactive. Regarding `CC1(C)CCC(C)(C)c2cc(C(=O)Nc3ccc(C(=O)O)cc3)ccc21`, the call was inactive.

A word on the AC50: it is the midpoint of the concentration-response curve, whichever way the signal moves.
